{
  "source": "PubChem BioAssay AID2501",
  "about": "(Southern Research Specialized Biocontainment Screening …, 2010)",
  "note": "The whole screen tested about 2,200 compounds, of which about 1,200 (55%) were called active. The set was probably picked from earlier hits. This is one part of the list. Values without a mark were called inactive. No cut-off is given here; in the data, nearly all actives have IC50 up to about 92 µM.",
  "data": [
    {"assay": "counter assay for TAg ATPase ADP read-out – biochemical, ADP-Hunter, fluorescence, counter-screen (AID 2501);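 note: purified T antigen ATPase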;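 for inhibition: 0% = enzyme with vehicle and 100% = reference inhibitor wells; higher means more inhibition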", "conditions": "series mostly up to 100 µM; inhibition: at the top concentration", "values": [
      {"smiles": "C=C(C)C(=O)O[C@H]1C/C(C)=C\\C(=O)/C=C(\\C)[C@H](O)[C@@H]2OC(=O)C(=C)[C@@H]21", "inhibition": "-21.3%"},
      {"smiles": "OC(COc1ccc2cc(Br)ccc2c1)CN1CCCC1", "note": "(stereo not given)", "inhibition": "-8.01%"},
      {"smiles": "O=C1N/C(=C\\c2ccc(O)cc2)C(O)=C1C=NCc1ccccc1", "IC50": "5.69 µM (active)"},
      {"smiles": "CCOC(=O)N1CCN(c2cc(NCCC(=O)O)c3c4c(onc24)-c2ccccc2C3=O)CC1", "IC50": "8.63 µM (active)"},
      {"smiles": "CC(=O)NS(=O)(=O)c1ccc(N=c2ssc3c2-c2cc(C)ccc2NC3(C)C)cc1", "IC50": "74.3 µM (active)"},
      {"smiles": "CCOC(=O)c1sc(N)nc1C(C)C", "inhibition": "22.1%"},
      {"smiles": "O=C1CCC(CCC(=O)N2CCCC(C(=O)c3cccc(C(F)(F)F)c3)C2)=NN1", "note": "(stereo not given)", "inhibition": "21%"},
      {"smiles": "CC(Nc1ccc(N2CCOCC2)cc1)C(=O)N1c2ccccc2CC1C", "note": "(stereo not given)", "IC50": "8.86 µM (active)"},
      {"smiles": "Cc1cc(C)c(S(=O)(=O)/N=C2/C=C(SCC(=O)O)C(=O)c3ccccc32)cc1C", "inhibition": "-72.5%"},
      {"smiles": "COc1cccc([C@H](O)Cn2cc(-c3ccc(CON=C(C)C)cc3)nn2)c1", "inhibition": "16.7%"},
      {"smiles": "O=C(NCc1ccccc1)c1onc(CSc2ccc(F)cc2)c1C(=O)NCCCN1CCOCC1", "inhibition": "20.7%"},
      {"smiles": "Cc1ccc(C(=O)Oc2oc(-c3ccccc3)nc2C=Nc2ccc(N(C)C)cc2)cc1", "inhibition": "-6.78%"},
      {"smiles": "CCCCNC(=O)c1onc(CCl)c1C(=O)OC", "inhibition": "8.49%"},
      {"smiles": "CCOc1cc(/C=C2\\SC(=O)N=C2N)ccc1O", "IC50": "4.18 µM (active)"},
      {"smiles": "Cc1ccc(N2CSC3=C(C#N)C(c4cccs4)CC(=O)N3C2)cc1", "note": "(stereo not given)", "IC50": "23.6 µM (active)"},
      {"smiles": "O=C(O)c1cc(N/N=C/c2cccc3ccccc23)ccc1Cl", "inhibition": "23.8%"},
      {"smiles": "O=C(O)Cc1c[nH]c2cccc(O)c12", "IC50": "34.4 µM (active)"},
      {"smiles": "COc1cc(/C=N/NC(=O)C(=O)NCC2CCCO2)ccc1O", "note": "(stereo not given)", "IC50": "4.13 µM (active)"},
      {"smiles": "Cn1c2ccccc2c2nnc(SCC(=O)Nc3cccc(C(=O)O)c3)nc21", "inhibition": "-13.3%"},
      {"smiles": "CCN1C(=O)CC(N2CCC(Nc3ccc(OC)cc3)CC2)C1=O", "note": "(stereo not given)", "IC50": "4.87 µM (active)"},
      {"smiles": "COc1ccc2c(c1)-c1nc(/N=C/c3ccc(O)c(OC)c3)sc1CC2", "IC50": "3.97 µM (active)"},
      {"smiles": "O=C(N/N=C/c1ccc(O)c(O)c1)c1ccc(CSc2cccc3cccnc23)cc1", "IC50": "29 µM (active)"},
      {"smiles": "CCn1ccc(C(=O)N2CCN(c3ncccn3)CC2)n1", "inhibition": "-18.8%"},
      {"smiles": "CCCCOC(=O)c1ccc(NC(=O)Nc2ccc(OC)c(OC)c2)cc1", "inhibition": "0.76%"},
      {"smiles": "CCN(CC)c1ccc(NC(=O)CSc2nnc3nc(C)cc(C)n23)cc1", "IC50": "2.92 µM (active)"},
      {"smiles": "COc1cc(O)c(C(C)=O)c(CC(=O)O)c1", "inhibition": "27.1%"},
      {"smiles": "O=C(CC(=O)N/N=C/c1ccc(O)cc1)N/N=C/c1ccc(O)cc1", "IC50": "1.98 µM (active)"},
      {"smiles": "CCOC(=O)c1cc(NC(=O)c2cccnc2)ccn1", "inhibition": "-20.6%"},
      {"smiles": "CCCCNC(=S)N(CCN(C)C)Cc1cc2cc3c(cc2[nH]c1=O)OCCO3", "inhibition": "1.93%"},
      {"smiles": "CCN1/C(=C/C=C/c2sc3ccccc3[n+]2CC)Sc2ccccc21", "inhibition": "12.2% [at 50 µM]"},
      {"smiles": "O=C1C=C(Nc2ccc(O)cc2)CC(c2ccco2)C1", "note": "(stereo not given)", "IC50": "3.1 µM (active)"},
      {"smiles": "COc1cc(/C=N/N2C(=O)CSC2=S)cc(Br)c1O", "IC50": "13.3 µM (active)"},
      {"smiles": "COc1cccc(CN2CCN(Cc3nc(-c4cccs4)oc3C)CC2CCO)c1", "note": "(stereo not given)", "IC50": "< 1.56 µM (active)"},
      {"smiles": "Cc1ccc(CNC(=O)/C=C/c2ccc(S(=O)(=O)NCc3ccco3)cc2)cc1", "inhibition": "-32.3%"},
      {"smiles": "Cc1cccc(C(=O)Nc2ccc(O)cc2)c1", "IC50": "4.37 µM (active)"},
      {"smiles": "CCN(CC)c1ccc(NC(=O)COC(=O)COc2ccccc2[N+](=O)[O-])cc1", "IC50": "6.35 µM (active)"},
      {"smiles": "CN1\\C(=C/C=C/C=C/C=[N+](C)C)C(C)(C)c2ccccc21", "IC50": "12.3 µM (active)"},
      {"smiles": "COc1ccc(NC(=O)N2CCCc3cc(C)ccc32)c(OC)c1", "inhibition": "-15.2%"},
      {"smiles": "CN(C(=O)c1ccccc1C(=O)OCC(=O)NCc1cccs1)C1CCCCC1", "IC50": "44.1 µM (active)"},
      {"smiles": "CCOc1ccc(OC(=O)c2cccc(S(=O)(=O)N3CCN(C)CC3)c2)cc1", "IC50": "41.5 µM (active)"},
      {"smiles": "Nc1ccc2nc(CCCO)[nH]c2c1", "IC50": "2.74 µM (active)"},
      {"smiles": "O=C1ON=C(c2ccccc2)/C1=C/c1ccccc1", "inhibition": "5.34%"},
      {"smiles": "COc1cccc(CNc2ccc3[nH]c(=O)[nH]c3c2)c1OCc1ccccc1", "IC50": "3.98 µM (active)"},
      {"smiles": "Cc1cnc(C(=O)Nc2ccc(S(=O)(=O)NCC(C)C)cc2)cn1", "inhibition": "3.46%"},
      {"smiles": "O=C(O)CN1C(=O)/C(=C\\c2cc([N+](=O)[O-])ccc2OCc2ccccc2Cl)SC1=S", "inhibition": "-18.7%"},
      {"smiles": "NC(=O)c1sc2nnc(-c3ccccc3)c(-c3ccccc3)c2c1N", "inhibition": "19.4%"},
      {"smiles": "CC(C)Oc1ccc(C(=O)Nc2ccc(N(C)C)cc2)cc1", "IC50": "12.1 µM (active)"},
      {"smiles": "O=C1NC(C(=O)O)=CC(c2ccc([N+](=O)[O-])cc2)N1", "note": "(stereo not given)", "inhibition": "-6.48%"},
      {"smiles": "Nc1nc[nH]c(=O)c1N=Cc1ccccc1", "IC50": "12.2 µM (active)"},
      {"smiles": "COc1cc(/C=C2\\SC(=S)N(NS(=O)(=O)c3ccccc3)C2=O)ccc1O", "IC50": "12.1 µM (active)"},
      {"smiles": "NC1=NC(=O)/C(=C\\c2ccco2)S1", "inhibition": "-29.7%"},
      {"smiles": "Cc1occc1-c1nnc(SCC(=O)Nc2ccc(F)cc2)n1Cc1ccccc1", "inhibition": "20.8%"},
      {"smiles": "COc1ccc(NC2CCCN(C(=O)CCCn3cncn3)C2)cc1", "note": "(stereo not given)", "IC50": "11.5 µM (active)"},
      {"smiles": "O=C(Nc1ccc(O)cc1)c1ccc2c(c1)C(=O)N(Cc1ccco1)C2=O", "IC50": "8.35 µM (active)"},
      {"smiles": "O=C(CCc1ccc(O)c(O)c1)N/N=C/c1cc2c(cc1[N+](=O)[O-])OCO2", "inhibition": "18%"},
      {"smiles": "COc1cc(C(=O)Nc2ccc(O)cc2)ccc1OC(C)=O", "IC50": "3.55 µM (active)"},
      {"smiles": "N#Cc1nc(Cc2cccc3ccccc23)oc1NCCN1CCOCC1", "inhibition": "-22%"},
      {"smiles": "CCOc1ccc(CCNC(=O)c2cc(-c3ccccc3)c(N3CCOCC3)s2)cc1OCC", "inhibition": "5.68%"},
      {"smiles": "CO[C@@H]1O[C@@H]2COC(c3ccccc3)O[C@@H]2[C@@H](OC)[C@@H]1O", "note": "(stereo not given in full)", "inhibition": "-34.3%"},
      {"smiles": "O=C(NCCO)c1ccc2nc(-c3ccco3)c(-c3ccco3)nc2c1", "inhibition": "-13.4%"},
      {"smiles": "Oc1ccc(O)c(-c2cnns2)c1", "IC50": "28.1 µM (active)"},
      {"smiles": "Cc1ccc(C2C(C#N)=C(N)Oc3c2oc(CO)cc3=O)o1", "note": "(stereo not given)", "inhibition": "-65.8%"},
      {"smiles": "Cc1sc2nc(CSc3ccc([N+](=O)[O-])cc3)[nH]c(=O)c2c1C", "inhibition": "-14.9%"},
      {"smiles": "O=C1c2sc3nc4n(c(=O)c3c2CCC1Br)CCCCC4", "note": "(stereo not given)", "inhibition": "-6.05%"},
      {"smiles": "O=C1SC(SCc2ccccc2)=N/C1=C\\c1ccco1", "inhibition": "-6.58%"},
      {"smiles": "COc1ccccc1CN(C(=O)CNC(=O)c1ccco1)C(C(=O)NCC1CCCO1)c1ccc(OC)c(OC)c1", "note": "(stereo not given)", "inhibition": "-33.5%"},
      {"smiles": "S=c1[nH]nc(-c2n[nH]c3c2CCC3)n1/N=C/C=C/c1ccco1", "IC50": "28.2 µM (active)"},
      {"smiles": "CCOc1ccc(N2Nc3n[nH]c(N)c3N2)cc1", "IC50": "5.65 µM (active)"},
      {"smiles": "N#CC1=C(N)C2=C(N3CCCCC3)CCCC2C1(C#N)C#N", "note": "(stereo not given)", "IC50": "8.2 µM (active)"},
      {"smiles": "O=C(/C=C/c1ccc(O)c(O)c1)c1ccccc1O", "IC50": "6.57 µM (active)"}
    ]}
  ]
}
